High-throughput results from PubChem.
Only some compounds are listed: those with a hit (about 2.4% of all), similar ones and a draw of the others.
miR122 inh: miR-122 inhibition in Huh7 cells; activation (reporter increase), % at 12.5 µM; Huh7 miR-122 Renilla luciferase sensor, 48 h; neutral wells = 0, positive control = 100; actives 0.3% (n = 340,000);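 active = mean replicate activation score at least 90 and every replicate individually at or above 90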;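 also: higher luciferase means less miR-122 activity so hits act as miR-122 inhibitors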
Wnt bcat act: activators of Wnt/beta-catenin signaling. Wnt/beta-catenin reporter cell assay, activator, plate reader. activation, % at 9.35 µM. actives 1.2% (n = 300,000). AID 743398; in the data active = activation above about 30%, passing the limit was not always enough;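 also: 0% = neutral control wells and 100% = positive control wells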
MITF TRPM1 HTS: activators of MITF-driven TRPM1 promoter activity in SK-MEL-5 cells; actives 0.75% (n = 300,000); SK-MEL-5 TRPM1-promoter luciferase, 24 h; % of positive control, neutral wells = 0; activation, % at 12.5 µM;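 active = mean activation of at least 80% with every replicate also reaching 80%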;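 also: 0% = neutral control wells and 100% = parthenolide positive control wells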
Dyrk1A ADPGlo: inhibitors of rat Dyrk1A kinase; ADP-Glo luminescence, NFATc1 peptide; actives 0.43% (n = 310,000); inhibition, % at 12.5 µM; AID 504441;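 also: plate controls were vehicle with enzyme for no effect and no enzyme for full effect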
NSD2 HMT inh: blocks human histone methyltransferase NSD2; actives 0.54% (n = 310,000); O96028; NSD2 peptide methylation, AlphaScreen, 120 min; inhibition, % at 12.5 µM; AID 743445
GSIS activator: GLuc luminescence reporter in INS-1E cells, primary screen for activators of glucose-dependent secretion of insulin; INS-1E GLuc reporter insulin secretion, 2-3 h; activation, % at 16.6 µM; actives 0.61% (n = 370,000);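 active = lowest replicate activation of at least 40%, so every replicate reaches that level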;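 also: 0% = median of neutral control wells and 100% = median of IBMX positive control wells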
AlphaScreen art: interferes with AlphaScreen signal, flagging NSD2 false positives. shares compounds with NSD2 HMT inh. AC35, µM (top dose mostly 10 µM), for inactives: at the highest dose activity change, negative = signal loss. actives 9.4% (n = 1,500). AlphaScreen artifact counterscreen, preloaded methylated H4 peptide; call rule not given here
* hit, by the source's call; · = no result shown; [ ] = another dose, or the depositor's remark. Rule as the data show it, unless noted: active = inhibition above about 50%; inactive = the rest.

SMILES | miR122 inh | Wnt bcat act | MITF TRPM1 HTS | Dyrk1A ADPGlo | NSD2 HMT inh | GSIS activator | AlphaScreen art
COC(=O)C[C@H]1C[C@@H]2c3cc(NC(=O)Nc4ccccc4F)ccc3O[C@@H]2[C@H](CO)O1 | 0[16.7 µM] | · | · | · | · | -12 | ·
Cc1ccnc(NC(=O)c2cccs2)c1 | -5 | · | 65 | -5 | 20 | · | ·
CCNc1ccccc(C(=O)/C=C/c2ccc3c(c2)OCO3)c1=O | 7 | · | -13 | 9 | 66* | · | -5%
Cc1cccc(OCC(=O)Nc2nonc2NC(=O)COc2cccc(C)c2)c1 | -7 | · | 11 | -4 | -3 | · | ·
COc1ccccc1N=Nc1ccc(O)c2ncccc12 | -12 | 16 | 1 | 0 | 94* | -4 | -13%
O=C(c1coc2ccc(O)c(CN3CCOCC3)c12)C1CC1 | 2 | · | 2 | -1 | 3 | · | ·
C[C@@]12C(=O)N(CC3CCCO3)CC(=O)N1[C@@H]1c3ccccc3OC[C@@H]1[C@@H]2c1ccccc1 (some centres undefined) | -1 | 4 | 4 | 45 | · | -2 | ·
CCOC(=O)c1cc2sccc2n1CC(=O)O | -1 | 1 | 0 | 3 | -3 | 18 | ·
OC(COc1ccc2ccccc2c1Cl)CN1CCOCC1 (centres undefined) | 6 | · | 70 | 11 | 86* | · | -3%
COc1ccc2c3c(n(C)c2c1)[C@@H](CO)N(C(=O)C1CCCCC1)CC31CN(C(=O)c2ccncc2)C1 | · | · | · | · | · | 0 | ·
CC(C)(C)c1nc2ccccc2c2nnc(SCC(=O)Nc3nc4ccccc4s3)n12 | · | · | 2 | -18 | 4 | 23 | ·
O=C(O)c1ccc(CSc2n[nH]c(-c3ccco3)n2)cc1 | 4 | · | · | -1 | 108* | · | -5%
COc1cc(/C=C/c2nc3ccccc3c(=O)[nH]2)cc(Cl)c1O | -2 | 4 | 8 | 0 | 82* | 4 | -6%
COc1cccc(NC(=O)Nc2ccc3c(c2)C(=O)N(C)C[C@@H](OC)[C@@H](C)CN(CC2CC2)[C@H](C)CO3)c1 | · | · | · | · | · | 4 | ·
CC(C)Cn1nc(NC(=O)c2cccs2)c2cc3ccccc3nc21 | -5 | 2 | · | 14 | -8 | · | ·
Cn1c(SCC(=O)Nc2ccc3c(c2)OCCO3)nnc1-c1ccncc1 | -7 | -1 | 3 | -3 | 77* | 13 | -5%
C[C@@H]1CCCCO[C@H](CN(C)Cc2ccncc2)[C@H](C)CN([C@H](C)CO)C(=O)c2cc(NS(=O)(=O)c3ccc(F)cc3)ccc2O1 | 8[16.7 µM] | · | · | · | · | -23 | ·
COC(=O)/C=C/c1ccc2c(c1)OCO2 | -2 | -2 | 5 | -4 | -1 | -2 | ·
COc1ccccc1N(CC(=O)N1CCCCCC1)S(=O)(=O)c1ccc(C)cc1 | 41 | -1 | 3 | -10 | 2 | 0 | ·
COc1ccccc1-n1nnnc1SCC(=O)NCC1CCCO1 (centres undefined) | · | 3 | 8 | -11 | 1 | 14 | ·
CCC(=O)N(C)C[C@@H]1Oc2cc(C#CC3CC3)ccc2S(=O)(=O)N([C@@H](C)CO)C[C@H]1C | 14[16.7 µM] | · | · | · | · | 3 | ·
COc1ccc(C(=O)c2cnc[nH]2)cc1 | -10 | 3 | · | 24 | -2 | 9 | ·
CCCCn1c(N)c(N(CCC(C)C)C(=O)COC(=O)c2ccc([N+](=O)[O-])s2)c(=O)[nH]c1=O | -12 | -3 | -79 | -5 | 53* | -25 | -5%
COCCCNC1=C(Cl)C(=O)c2ccccc2C1=O | -1 | 0 | · | · | 68* | -3 | -6%
C/C=C1\COC(C(=O)NCCN2CCCC2)(C(F)(F)F)C=C1C=C1CCCCC1 (centres undefined) | -6 | 6 | -7 | 6 | · | · | ·
SMILES | miR122 inh | Wnt bcat act | MITF TRPM1 HTS | Dyrk1A ADPGlo | NSD2 HMT inh | GSIS activator | AlphaScreen art
O=C(Nc1ccc(NC(=S)NC(=O)c2cccs2)cc1)c1ccccc1 | -5 | · | 9 | -12 | 2 | -2 | ·
COc1cc(OC)c(-c2c3cc(O)c(=O)cc-3oc3cc(O)c(O)cc23)cc1OC | · | -5 | -18 | 2 | 143* | -22 | 0.85µM*
C=CCc1cc(Cl)ccc1OCCOCCNC(C)CC (centres undefined) | 3 | -2 | 25 | · | 6 | 14 | ·
COc1ccc(CN(C)C[C@@H]2OCCCC[C@H](C)Oc3ccc(NS(=O)(=O)c4ccc(C)cc4)cc3C(=O)N([C@H](C)CO)C[C@@H]2C)cc1 | -4[16.7 µM] | · | · | · | · | -18 | ·
CN1CCCCCC1=Nc1ccc([N+](=O)[O-])cc1 | · | -2 | · | 1 | 57* | -1 | -2%
C[C@@H]1CN([C@H](C)CO)C(=O)c2cc(NS(=O)(=O)c3ccc(F)cc3)ccc2O[C@@H]1CN(C)S(=O)(=O)c1cn(C)cn1 | 1[16.7 µM] | · | · | · | · | 4 | ·
Nc1cccc2cnccc12 | 2 | 4 | -7 | 21 | 107* | · | -5%
O=C(C[C@@H]1CC[C@H]2[C@@H](COC[C@@H](O)CN2C(=O)Nc2cc(Cl)cc(Cl)c2)O1)NCC1CCCCC1 | -11[16.7 µM] | · | · | · | · | -25 | ·
Cc1ccc(CSc2nc3c(c(=O)[nH]2)C(c2ccncc2)C2=C(CCCC2=O)N3)cc1 (centres undefined) | 0 | · | · | 0 | 127* | · | -1%
CC1NC(=O)NC1CCCCCC(=O)Nc1ccc(F)c(Cl)c1 (centres undefined) | · | -3 | 4 | 1 | 103* | -6 | 3.8µM*
NS(=O)(=O)c1ccc(N/N=C/c2ccncc2)cc1 | -3 | 0 | 0 | 0 | 128* | 18 | -3%
N#C[C@H]1[C@@H](c2ccccc2-c2ccccc2)[C@H](CO)N1C(=O)Cc1ccccc1 | · | · | · | · | · | -13 | ·
C[C@@H]1CCCCO[C@@H](CN(C)C(=O)Nc2ccccc2)[C@H](C)CN([C@H](C)CO)C(=O)c2cc(NC(=O)NC3CCCCC3)ccc2O1 | -9[16.7 µM] | · | · | · | · | -30 | ·
Cc1cc(C)nc(N2CCC(C(=O)N(C)CCc3ccccc3)CC2)n1 | · | · | · | · | 60* | · | -3%
Clc1ccccc1/C=N/NC1=Nc2cccc3cccc1c23 | · | 1 | 33 | 2 | 34 | · | ·
CCOC(=O)c1cnc(Nc2nc3ccccc3o2)nc1C | -4 | 15 | -59 | -4 | 2 | 2 | ·
O=C(C[C@@H]1C[C@H]2c3cc(NC(=O)Cc4ccncc4)ccc3O[C@H]2[C@@H](CO)O1)NCC1CC1 | 2[16.7 µM] | · | · | · | · | 11 | ·
CCN(CC)CC(C)(C)C(=O)/C=C/c1ccc(/C=C/C(=O)C(C)(C)CN(CC)CC)cc1 | · | -6 | -93 | · | 101* | 5 | -3%
O=C(c1ccc(S(=O)(=O)N2CCOCC2)cc1)N(c1cccc(Cl)c1)C1C=CS(=O)(=O)C1 (centres undefined) | · | 4 | -13 | -3 | 83* | 0 | -6%
